Records with an inconclusive call do not appear. A call without a number means that no potency is given here. Calls of active or inactive are those of the source. The call rests on the fitted dose curve; in most records, active means well fitted curve in the direction sought with a large enough effect; inconclusive means small, poorly fitted or top-dose-only effect, or another doubt; inactive means no such curve, though single readings can be large; an effect the other way counts as inactive or inconclusive.
Biological target: Aldehyde dehydrogenase, mitochondrial (Homo sapiens) (UniProt P05091)
Test: qHTS for Inhibitors of the Aldehyde Dehydrogenase Family (ALDH2) Primary screen (AID 2061308); further: nearly all actives have a fitted effect of over 55% in size
Details: ALDH2 enzyme inhibition qHTS, 1536-well; series mostly up to 56 µM

| Structure (SMILES) | Potency |
| --- | --- |
| Clc1ccc(CSc2nc3ncc(Br)cc3[nH]2)cc1 | inactive |
| CC(C)CCC[C@@H](C)[C@H]1CC[C@H]2[C@@H]3CC=C4C[C@@H](OC(=O)NCCN(C)C)CC[C@]4(C)[C@H]3CC[C@]12C | inactive |
| Cc1noc(CN(C)c2ncnc3ccc(-c4ccc5c(c4)OCO5)cc23)n1 | inactive |
| Cc1cc2c(s1)c(C#N)c(C(=O)NCc1ccccc1F)n2C | inactive |
| Nc1ncnc2c1nc(N)n2[C@@H]1O[C@H](CO)[C@@H](O)[C@H]1O | inactive |
| CN1[C@@H]2CC[C@H]1CC(OC(c1ccccc1)c1ccccc1)C2 (stereo not given in full) | inactive |
| Cc1ccc(C[C@H](C(=O)O)N2C(=O)c3ccc(C(=O)O)cc3C2=O)c(C)c1 | inactive |
| Cc1cc(-c2cc(O)ccc2Cl)cc2nnc(Nc3ccc(OCCN4CCCC4)cc3)nc12 | inactive |
| O=C(Nc1ncc(Cc2ccc(C(F)(F)F)cc2)s1)c1cnc(-c2ccccc2)s1 | inactive |
| O=C1CCCC2=C1C(c1[nH]ncc1Cl)N=C(Nc1nc3cccc(Cl)c3o1)N2 (stereo not given) | inactive |
| COCCN(CCOC)c1nc(C)nc2c1nc(-c1ccccc1)n2CCCN1CCCCC1C (stereo not given) | inactive |
| COc1ccc(C2Nc3ccccc3C(=O)N2Cc2ccco2)cc1COc1c(C)cccc1C (stereo not given) | inactive |
| CCCn1c(C)nc2c(N3CCN(C)CC3)nc(C)nc21 | inactive |
| Clc1ccccc1-c1ccc2ncnc(NCc3ccc4c(c3)OCO4)c2c1 | inactive |
| CC(=O)c1ccc(N2CCN(S(=O)(=O)c3ccc4c(c3)oc(=O)n4C)CC2)cc1 | inactive |
| Cc1ccc(N2C(=O)c3ccccc3C2=O)c(C)c1 | inactive |
| O=C(Nc1ccc(Cl)c(Cl)c1)Nc1ccnc(-c2ccncc2)n1 | inactive |
| Fc1cccc(-c2nc3ccccc3s2)c1 | inactive |
| CC(C)c1cccc(C(C)C)c1NC(=O)Nc1ccc(Sc2ccc([N+](=O)[O-])cc2)cc1 | inactive |
| O=C(CN1C(=O)N/C(=C\c2cn(-c3cccc(C(=O)O)c3)cn2)C1=O)Nc1ccc(Cl)cc1 | inactive |

| Structure (SMILES) | Potency |
| --- | --- |
| Cc1ccc(NC(=O)CN2C(=O)N/C(=C\c3cccn3-c3ccc(C(=O)NOCc4ccccc4)cc3)C2=O)cc1 | inactive |
| Cc1cc(NCc2ccc(NC(=O)Cc3ccc(Cl)c(Cl)c3)cc2)no1 | inactive |
| O=C1CCc2cc(S(=O)(=O)Nc3cccc(B(O)O)c3)ccc2N1 | inactive |
| C/C=C/C=C/C=C/C(=O)O[C@@H]1C=C2COC(=O)[C@]2(O)[C@@]2(C)CCCC(C)(C)[C@H]12 | inactive |
| Cc1nnc(-c2cnn(C)c2N)n1CCc1cccs1 | inactive |
| Fc1cccc(CSc2nc3ncc(Br)cc3[nH]2)c1 | inactive |
| Cc1cccc(-n2cnc3cc(C(=O)N4CCCC(C(F)(F)F)C4)ccc32)c1 (stereo not given) | inactive |
| CC(=O)Nc1sc2c(c1-c1nc3ccccc3s1)CCN(C(=O)OC(C)(C)C)C2 | inactive |
| Cc1ccc(CNc2nc(-c3ccccc3C(F)(F)F)nc3ccccc23)cc1 | inactive |
| CCOC(=O)C1CCN(C(=O)C(C)(C)NC(=O)Nc2ccc3sccc3c2)CC1 | inactive |
| O=C1CC(c2ccccc2)CC2=C1C1(CCCCC1)N=C(Nc1nc3ccccc3o1)N2 (stereo not given) | inactive |
| COc1cc(-c2ccc3ncnc(N(C)Cc4csc(C)n4)c3c2)cc(OC)c1OC | inactive |
| Cc1ccc(Cl)cc1NC(=O)c1nc[nH]c1C(=O)Nc1nc2ccccc2[nH]1 | inactive |
| Cc1ccc(OCCn2c(CCNC(=O)C3CCOCC3)nc3ccccc32)cc1 | inactive |
| CCN1CCN(C(=S)c2ccc(O)cc2)CC1 | inactive |
| CNc1nnc(-c2cccc3ccccc23)s1 | inactive |
| O=S(=O)(NCC1CN(S(=O)(=O)c2c(F)cccc2F)C1)c1ccc2c(c1)OCCO2 | inactive |
| Brc1ccc(-c2csc(N3CCCCC3)n2)cc1 | inactive |
| Cc1cnc(-c2ccccc2C(C)C)nc1NCc1cccnc1 | inactive |
| COc1cccc(-c2ccc(-c3nc4ccccc4c(=O)[nH]3)o2)c1 | inactive |

Biological target: Retinaldehyde dehydrogenase 3 (Homo sapiens) (UniProt P47895)
Test: qHTS for Inhibitors of the Aldehyde Dehydrogenase Family (ALDH1A3) Primary screen (AID 2061315)
Details: ALDH inhibition qHTS; series mostly up to 56 µM

| Structure (SMILES) | Potency |
| --- | --- |
| Clc1ccc(CSc2nc3ncc(Br)cc3[nH]2)cc1 | inactive |
| CC(C)CCC[C@@H](C)[C@H]1CC[C@H]2[C@@H]3CC=C4C[C@@H](OC(=O)NCCN(C)C)CC[C@]4(C)[C@H]3CC[C@]12C | inactive |
| Cc1noc(CN(C)c2ncnc3ccc(-c4ccc5c(c4)OCO5)cc23)n1 | inactive |
| Cc1cc2c(s1)c(C#N)c(C(=O)NCc1ccccc1F)n2C | inactive |
| Nc1ncnc2c1nc(N)n2[C@@H]1O[C@H](CO)[C@@H](O)[C@H]1O | inactive |
| CN1[C@@H]2CC[C@H]1CC(OC(c1ccccc1)c1ccccc1)C2 (stereo not given in full) | inactive |
| Cc1ccc(C[C@H](C(=O)O)N2C(=O)c3ccc(C(=O)O)cc3C2=O)c(C)c1 | inactive |
| Cc1cc(-c2cc(O)ccc2Cl)cc2nnc(Nc3ccc(OCCN4CCCC4)cc3)nc12 | inactive |
| O=C(Nc1ncc(Cc2ccc(C(F)(F)F)cc2)s1)c1cnc(-c2ccccc2)s1 | inactive |
| O=C1CCCC2=C1C(c1[nH]ncc1Cl)N=C(Nc1nc3cccc(Cl)c3o1)N2 (stereo not given) | inactive |
| COCCN(CCOC)c1nc(C)nc2c1nc(-c1ccccc1)n2CCCN1CCCCC1C (stereo not given) | inactive |
| COc1ccc(C2Nc3ccccc3C(=O)N2Cc2ccco2)cc1COc1c(C)cccc1C (stereo not given) | inactive |
| CCCn1c(C)nc2c(N3CCN(C)CC3)nc(C)nc21 | inactive |
| Clc1ccccc1-c1ccc2ncnc(NCc3ccc4c(c3)OCO4)c2c1 | inactive |
| CC(=O)c1ccc(N2CCN(S(=O)(=O)c3ccc4c(c3)oc(=O)n4C)CC2)cc1 | inactive |
| Cc1ccc(N2C(=O)c3ccccc3C2=O)c(C)c1 | inactive |
| O=C(Nc1ccc(Cl)c(Cl)c1)Nc1ccnc(-c2ccncc2)n1 | inactive |
| Fc1cccc(-c2nc3ccccc3s2)c1 | inactive |
| CC(C)c1cccc(C(C)C)c1NC(=O)Nc1ccc(Sc2ccc([N+](=O)[O-])cc2)cc1 | inactive |
| O=C(CN1C(=O)N/C(=C\c2cn(-c3cccc(C(=O)O)c3)cn2)C1=O)Nc1ccc(Cl)cc1 | inactive |

| Structure (SMILES) | Potency |
| --- | --- |
| Cc1ccc(NC(=O)CN2C(=O)N/C(=C\c3cccn3-c3ccc(C(=O)NOCc4ccccc4)cc3)C2=O)cc1 | inactive |
| Cc1cc(NCc2ccc(NC(=O)Cc3ccc(Cl)c(Cl)c3)cc2)no1 | inactive |
| O=C1CCc2cc(S(=O)(=O)Nc3cccc(B(O)O)c3)ccc2N1 | inactive |
| C/C=C/C=C/C=C/C(=O)O[C@@H]1C=C2COC(=O)[C@]2(O)[C@@]2(C)CCCC(C)(C)[C@H]12 | inactive |
| Cc1nnc(-c2cnn(C)c2N)n1CCc1cccs1 | inactive |
| Fc1cccc(CSc2nc3ncc(Br)cc3[nH]2)c1 | inactive |
| Cc1cccc(-n2cnc3cc(C(=O)N4CCCC(C(F)(F)F)C4)ccc32)c1 (stereo not given) | inactive |
| CC(=O)Nc1sc2c(c1-c1nc3ccccc3s1)CCN(C(=O)OC(C)(C)C)C2 | inactive |
| Cc1ccc(CNc2nc(-c3ccccc3C(F)(F)F)nc3ccccc23)cc1 | inactive |
| CCOC(=O)C1CCN(C(=O)C(C)(C)NC(=O)Nc2ccc3sccc3c2)CC1 | inactive |
| O=C1CC(c2ccccc2)CC2=C1C1(CCCCC1)N=C(Nc1nc3ccccc3o1)N2 (stereo not given) | inactive |
| COc1cc(-c2ccc3ncnc(N(C)Cc4csc(C)n4)c3c2)cc(OC)c1OC | inactive |
| Cc1ccc(Cl)cc1NC(=O)c1nc[nH]c1C(=O)Nc1nc2ccccc2[nH]1 | inactive |
| Cc1ccc(OCCn2c(CCNC(=O)C3CCOCC3)nc3ccccc32)cc1 | inactive |
| CCN1CCN(C(=S)c2ccc(O)cc2)CC1 | inactive |
| CNc1nnc(-c2cccc3ccccc23)s1 | inactive |
| O=S(=O)(NCC1CN(S(=O)(=O)c2c(F)cccc2F)C1)c1ccc2c(c1)OCCO2 | inactive |
| Brc1ccc(-c2csc(N3CCCCC3)n2)cc1 | inactive |
| Cc1cnc(-c2ccccc2C(C)C)nc1NCc1cccnc1 | inactive |
| COc1cccc(-c2ccc(-c3nc4ccccc4c(=O)[nH]3)o2)c1 | inactive |

Source: PubChem BioAssay (NCATS)
